Proliferation data for 15 compounds are collected here from PubChem BioAssay AID2380 (Sanford-Burnham Center for Chemical Genomics, 2010).

Hit rate of the full screen: of about 330,000 compounds, about 960 (0.29%) were called active. For the sample, actives were picked, then their nearest neighbours and some compounds at random. Values without a mark were called inactive.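 Rule for the calls: active = compounds whose signal lies at least 3.5 SD above the mean of all wells on their plate; inactive = the rest.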

A short description of this test: inducers of MIN6 beta-cell proliferation, primary screen, ATP luminescence, uHTS (AID 2380).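 Note: 0% = DMSO-treated cells in low-serum medium and 100% = 10% serum control.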 The note with it: MIN6 cells proliferation, ATPlite luminescence, 48 h, at 10 µM, hits give high values. For orientation: In ATP-based viability assays light output follows the ATP content of the culture.
For the compound `c1cc2c(cc1CCNC1CCCCCC1)OCO2`, the proliferation was 8.35% (active).

As for `O=c1[nH]c(=O)n(Cc2ccccc2)c(O)c1/C=N/Nc1c(F)c(F)c(F)c(F)c1F`, the proliferation is 1.39%.

For `Cc1cc(OCc2cc(C(=O)O)oc2C)c2c3c(c(=O)oc2c1)CCCC3`, the proliferation was -3.8%.

With `CCOc1cccc(=NC2CCCCC2)c2c(C)[nH]c(C)c12`, the proliferation was -3.34%.

Turning to `CC(=O)c1ccc(OC(NC(=O)Cc2ccccc2)C(Cl)(Cl)Cl)cc1` (stereo not given), the proliferation is -1.48%.

Consider `O=C(N/N=C/c1c(O)n(C2CC2)c(=S)[nH]c1=O)c1ccccc1`, for which the proliferation is -1.64%.

Turning to `CCC1(C)CC(CCNCc2ccc(N(C)C)cc2)(c2ccc(F)cc2)CCO1` (stereo not given), the proliferation was -4.45%.

Turning to `COC(=O)COc1cc(C)cc2oc(=O)c3c(c12)CCCC3`, the proliferation is 5.08% (active).

As to `c1ccc(CCNC2CCCCCC2)cc1`, the proliferation is 1.52%.

`O=C(N/N=C/c1c(O)n(Cc2ccccc2)c(=O)[nH]c1=O)c1ccccc1`: the proliferation is 5.26% (active).

Turning to `CC1(C)Cc2c(C#N)c(N3CCNCC3)nc(-c3ccco3)c2CS1`, the proliferation is -3.88%.

Consider `COc1cc(OC)cc(C2(C#N)CCN(C)CC2)c1`, for which the proliferation was -0.56%.

For the compound `COc1ccc(CNCCc2ccc3c(c2)OCO3)c(OC)c1OC`, the proliferation was 5.73%.

Take `COc1ccc(C(=O)CC2C(=O)N(C)C(=O)N(C)C2=O)cc1`: the proliferation was -0.73%.

Turning to `COC(=O)C1=C(c2ccc(Cl)c(C(F)(F)F)c2)C[C@@H]2CC[C@H]1N2C(=O)NC(C)C`, the proliferation is -1.97% [100% = growth in 10% serum, cells starved in 0.2% serum].
